Experimental data from PubChem BioAssay (Tox21).
Inconclusive results are not listed. Calls of active or inactive are those of the source. Unless noted, the call rests on the fitted dose curve.

Assays:
[1] = Nuclear factor erythroid 2-related factor 2/antioxidant responsive element (Nrf2/ARE) small molecule agonists: qHTS cell viability counter screen in human keratinocytes (AID 1919968; active means well fitted curve in the direction sought with a large enough effect in the repeat runs; an effect the other way counts as inactive or inconclusive; further: nearly all actives have a fitted effect of over 55% in size)
Summary of the method: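 KeratinoSens HaCaT cells, 1,500/well, preincubated 5 h, then exposed to compounds in DMSO for 23 h at 37 C/5% CO2. Viability read as CellTiter-Fluor fluorescence after 1 h, in the same wells as the ARE-luciferase read.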

[2] = target: KiSS-1 receptor (Homo sapiens) (UniProt Q969F8); test: Human kisspeptin (KISS1R) small molecule agonists, calcium flux assay in KISS1R-HEK293 cells (AID 1920064; active means well fitted curve in the direction sought with a large enough effect in the repeat runs; an effect the other way counts as inactive or inconclusive)
Summary of the method: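 HEK293 cells stably expressing human KISS1R were loaded with calcium dye for 1 h at 37 C, then given compound; fluorescence (Ex/Em 480/540) was read kinetically for 3 min. Fifteen concentrations, triplicate.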

[3] = G protein-coupled receptor (GPCR) small molecule agonists, calcium flux assay: HEK293 wild type cell line counter screen (AID 1920065)
Summary of the method: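 Wild-type HEK293 cells plated 18 h, loaded with calcium dye 1 h at 37 C, then compounds added in agonist mode (ATP as positive control). Kinetic fluorescence Ex/Em 480/540 recorded 3 min at 1 sec intervals; 15 concentrations, triplicate.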

[4] = p53 small molecule agonists, cell-based qHTS assay with human liver microsomes (AID 1963577)
Summary of the method: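 p53RE-bla reporter cells were pre-incubated 5 h at 37 C, then treated with compounds plus human liver microsomes (0.5 mg/mL final) and NADPH (0.5 mg/mL final) for 16 h at 37 C. Beta-lactamase activity was read by LiveBLAzer fluorescence after 2 h at room temperature.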

[5] = p53 small molecule agonists, cell-based qHTS assay with rat liver microsomes (AID 1963578)
Summary of the method: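 p53RE-bla cells were exposed to compounds together with rat liver microsomes (0.5 mg/mL final) and NADPH (0.5 mg/mL final) for 16 h at 37 C, then read by LiveBLAzer beta-lactamase fluorescence after 2 h at room temperature.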

[6] = p53 small molecule agonists, cell-based qHTS assay with human liver microsomes: qHTS cell viability counter screen (AID 1963579); further: nearly all actives have a fitted effect of over 45% in size
Summary of the method: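 p53RE-bla cells (4,000/well) were pre-incubated 5 h at 37 C, then given compounds in DMSO plus human liver microsomes (0.5 mg/mL final) and NADPH (0.5 mg/mL final) for 16 h at 37 C. Viability was read by CellTiter-Glo luminescence.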

[7] = p53 small molecule agonists, cell-based qHTS assay with rat liver microsomes: qHTS cell viability counter screen (AID 1963580); further: nearly all actives have a fitted effect of over 45% in size
Summary of the method: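 Intracellular ATP, by CellTiter-Glo luminescence, defines viability. HCT-116 p53RE-bla cells, 4,000 per well, were compound-treated in the presence of rat liver microsomes and NADPH for 16 h at 37 C.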

[8] = p53 small molecule agonists, cell-based qHTS assay: qHTS cell viability counter screen (AID 1963581); further: nearly all actives have a fitted effect of over 45% in size
Summary of the method: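 p53RE-bla HCT-116 cells, compounds added 5 h after plating and incubated 16 h at 37 C. Cytotoxicity measured in the same wells as intracellular ATP by CellTiter-Glo luminescence after 30 min at room temperature.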

[9] = p53 small molecule agonists, cell-based qHTS assay (AID 1963582; active means well fitted activation curve with a large enough effect in the signal ratio in the repeat runs, not every such curve was filed as active; the % refers to the signal ratio)
Summary of the method: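 p53RE-bla reporter cells, compounds added in DMSO after 5 h plating, incubated 16 h at 37 C. Beta-lactamase read via 2 h room-temperature LiveBLAzer B/G FRET substrate, fluorescence intensity.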

[10] = target: 5-hydroxytryptamine receptor 2A (Homo sapiens) (UniProt P28223); test: 5-hydroxytryptamine receptor 2A (HTR2A) small molecule antagonists, cell-based qHTS assay (AID 1963586); further: nearly all actives have a fitted effect of over 45% in size
Summary of the method: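 Antagonist-mode intracellular calcium assay: DOI (4 nM) added after 5 min compound pre-incubation at room temperature to dye-loaded HTR2A-CHO cells. Fluorescence followed for 3 min, sampled every second.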

[11] = target: 5-hydroxytryptamine receptor 2A (Homo sapiens) (UniProt P28223); test: 5-hydroxytryptamine receptor 2A (HTR2A) small molecule agonists, cell-based qHTS assay (AID 1963587); further: nearly all actives have a fitted effect of over 30% in size
Summary of the method: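 Kinetic calcium-flux fluorescence (2 min, 1 sec intervals) after compound addition in agonist mode. HTR2A-CHO cells were cultured 18 h, then dye-loaded 1 h at 37 C.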

[12] = target: Muscarinic acetylcholine receptor M1 (Homo sapiens) (UniProt P11229); test: Cholinergic receptor muscarinic 1 (CHRM1) small molecule antagonists, cell-based qHTS assay (AID 1963588); further: nearly all actives have a fitted effect of over 40% in size
Summary of the method: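 CHRM1-CHO calcium-flux assay, antagonist mode. Cells were seeded 18 h, dye-loaded 1 h at 37 C and given compound for 5 min at RT, then acetylcholine was added at 50nM. FDSS fluorescence was read 3 min; 15 concentrations, three runs.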

[13] = target: Muscarinic acetylcholine receptor M1 (Homo sapiens) (UniProt P11229); test: Cholinergic receptor muscarinic 1 (CHRM1) small molecule agonists, cell-based qHTS assay (AID 1963589); further: nearly all actives have a fitted effect of over 35% in size
Summary of the method: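 CHO cells stably expressing human CHRM1 were loaded with calcium dye for 1 h at 37 C, then compound was added in agonist mode. Intracellular calcium fluorescence was followed kinetically at 1 s intervals. Fifteen concentrations were tested in three independent runs.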

[14] = cAMP Responsive Elements (CRE) small molecule agonists, cell-based qHTS assay (AID 1963590)
Summary of the method: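 CRE-bla HEK 293T cells, 2,000/well in DMEM with 10% dialyzed FBS and 25 mM HEPES, pre-incubated 18 h at 37 C, then exposed to compound 3 h at 37 C. Beta-lactamase reporter read with LiveBLAzer B/G FRET substrate after 2 h at room temperature.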

[15] = cAMP Responsive Elements (CRE) small molecule antagonists, cell-based qHTS assay (AID 1963591; active means well fitted inhibition curve with a large enough effect in the signal ratio in the repeat runs, not every such curve was filed as active; the % refers to the signal ratio)
Summary of the method: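 CRE-bla HEK293T cells plated 18 h, then given compound plus NKH477 at 0.25 uM final for 3 h at 37C. Beta-lactamase reporter read with LiveBLAzer B/G FRET substrate after 2 h at room temperature.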

[16] = target: D(2) dopamine receptor (Homo sapiens) (UniProt P14416); test: Dopamine D2 receptor (DRD2) small molecule agonists, cell-based qHTS assay (AID 1963594); further: nearly all actives have a fitted effect of over 35% in size
Summary of the method: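 cAMP accumulation in DRD2-HEK293 cells measured by HTRF after 1 h detection; compounds added 10 min before NKH477 (200nM […]) forskolin-analogue stimulation, 30 min at room temperature, with Ro20-1724 present at 0.1 mM final.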

[17] = target: Beta-2 adrenergic receptor (Homo sapiens) (UniProt P07550); test: Adrenergic beta2 receptor (ADRB2) small molecule antagonists, cell-based qHTS assay (AID 1963592); further: series mostly up to about 92 µM; nearly all actives have a fitted effect of over 50% in size
Summary of the method: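 Cells (CHO, stable ADRB2 overexpression) incubated 18-20hr at 37C; compounds added from DMSO; agonist mix (1nM isoproterenol, 100uM IBMX, 25uM Ro-20-1724) added; 0.5hr RT; d2-cAMP and anti-cAMP-cryptate added; 1hr RT; 665/615 nm read.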

[18] = Nuclear factor erythroid 2-related factor 2/antioxidant responsive element (Nrf2/ARE) small molecule agonists: luciferase reporter gene qHTS assay in human keratinocytes (AID 1919969); further: nearly all actives have a fitted effect of over 35% in size
[19] = target: Beta-2 adrenergic receptor (Homo sapiens) (UniProt P07550); test: Adrenergic beta2 receptor (ADRB2) small molecule agonists, cell-based qHTS assay (AID 1963593);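 further: CHO cells stably overexpressing human ADRB2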
Summary of the method: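 CHO cells stably over-expressing ADRB2 were plated overnight at 37C, then dosed with compounds plus a stimulation mix containing 100uM IBMX and 25uM Ro-20-1724 for 0.5hr at room temperature. cAMP was measured by HTRF competition, 1hr.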

[20] = target: D(2) dopamine receptor (Homo sapiens) (UniProt P14416); test: Dopamine D2 receptor (DRD2) small molecule antagonists, cell-based qHTS assay (AID 1963595; active means well fitted inhibition curve with a large enough effect in the signal ratio in the repeat runs, with a control signal flat; the % refers to the signal ratio)
Summary of the method: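 Antagonist mode in DRD2-HEK293 cells: after compound addition with 0.1 mM Ro20-1724, cells received quinpirole (12 nM) and NKH477 (200 nM) for 30 min at room temperature; HTRF cAMP read after 1 h detection.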

Measured: Potency

D(2) dopamine receptor (Homo sapiens), sequence (P14416 whole entry, looked up): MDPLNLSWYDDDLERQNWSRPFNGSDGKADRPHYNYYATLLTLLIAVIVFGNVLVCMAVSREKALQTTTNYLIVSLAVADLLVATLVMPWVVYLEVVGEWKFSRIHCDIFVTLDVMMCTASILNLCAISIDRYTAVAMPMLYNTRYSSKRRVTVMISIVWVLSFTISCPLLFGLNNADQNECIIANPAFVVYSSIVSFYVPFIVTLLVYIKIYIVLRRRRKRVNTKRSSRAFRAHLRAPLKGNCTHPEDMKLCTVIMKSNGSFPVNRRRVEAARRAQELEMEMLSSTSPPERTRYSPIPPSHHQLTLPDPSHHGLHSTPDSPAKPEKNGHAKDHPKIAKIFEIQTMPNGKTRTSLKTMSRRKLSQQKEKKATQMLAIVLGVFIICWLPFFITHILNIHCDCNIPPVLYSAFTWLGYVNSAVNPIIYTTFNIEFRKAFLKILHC
Beta-2 adrenergic receptor (Homo sapiens), sequence (P07550 whole entry, looked up): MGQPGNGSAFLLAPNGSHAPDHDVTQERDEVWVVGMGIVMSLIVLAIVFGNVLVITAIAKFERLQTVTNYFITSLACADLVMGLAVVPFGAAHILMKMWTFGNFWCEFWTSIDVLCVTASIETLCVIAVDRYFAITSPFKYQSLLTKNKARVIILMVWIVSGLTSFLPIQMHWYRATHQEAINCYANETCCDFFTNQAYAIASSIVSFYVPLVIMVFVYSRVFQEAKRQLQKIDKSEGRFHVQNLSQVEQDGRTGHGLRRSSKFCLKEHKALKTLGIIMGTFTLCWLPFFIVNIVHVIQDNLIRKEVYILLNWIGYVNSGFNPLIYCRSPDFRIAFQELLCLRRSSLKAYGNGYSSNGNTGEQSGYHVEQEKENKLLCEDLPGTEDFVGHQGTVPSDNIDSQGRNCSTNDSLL
Muscarinic acetylcholine receptor M1 (Homo sapiens), sequence (P11229 whole entry, looked up): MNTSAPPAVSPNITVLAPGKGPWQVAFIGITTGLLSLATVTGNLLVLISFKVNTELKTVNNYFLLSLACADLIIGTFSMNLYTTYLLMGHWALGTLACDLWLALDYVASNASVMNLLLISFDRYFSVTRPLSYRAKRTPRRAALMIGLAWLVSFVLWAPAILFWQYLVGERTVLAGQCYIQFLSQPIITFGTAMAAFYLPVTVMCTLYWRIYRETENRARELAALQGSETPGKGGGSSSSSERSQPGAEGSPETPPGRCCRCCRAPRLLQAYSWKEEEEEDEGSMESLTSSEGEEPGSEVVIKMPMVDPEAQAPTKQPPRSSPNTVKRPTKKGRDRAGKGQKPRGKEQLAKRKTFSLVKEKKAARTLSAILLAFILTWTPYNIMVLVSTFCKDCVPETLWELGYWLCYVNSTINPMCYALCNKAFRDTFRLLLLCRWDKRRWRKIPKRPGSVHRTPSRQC
5-hydroxytryptamine receptor 2A (Homo sapiens), sequence (P28223 whole entry, looked up): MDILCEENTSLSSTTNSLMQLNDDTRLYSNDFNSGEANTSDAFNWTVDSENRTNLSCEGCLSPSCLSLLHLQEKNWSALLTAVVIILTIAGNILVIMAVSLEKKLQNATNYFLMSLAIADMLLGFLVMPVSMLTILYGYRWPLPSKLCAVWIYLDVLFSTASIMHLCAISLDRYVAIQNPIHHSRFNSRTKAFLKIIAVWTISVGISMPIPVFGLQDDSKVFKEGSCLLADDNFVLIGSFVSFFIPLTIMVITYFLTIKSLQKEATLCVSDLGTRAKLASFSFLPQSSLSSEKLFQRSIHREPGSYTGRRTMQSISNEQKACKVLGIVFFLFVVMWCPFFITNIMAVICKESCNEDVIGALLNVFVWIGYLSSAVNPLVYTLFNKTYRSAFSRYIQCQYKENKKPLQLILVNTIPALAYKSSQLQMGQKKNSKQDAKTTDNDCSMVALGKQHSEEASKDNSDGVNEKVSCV
KiSS-1 receptor (Homo sapiens), sequence (Q969F8 whole entry, looked up): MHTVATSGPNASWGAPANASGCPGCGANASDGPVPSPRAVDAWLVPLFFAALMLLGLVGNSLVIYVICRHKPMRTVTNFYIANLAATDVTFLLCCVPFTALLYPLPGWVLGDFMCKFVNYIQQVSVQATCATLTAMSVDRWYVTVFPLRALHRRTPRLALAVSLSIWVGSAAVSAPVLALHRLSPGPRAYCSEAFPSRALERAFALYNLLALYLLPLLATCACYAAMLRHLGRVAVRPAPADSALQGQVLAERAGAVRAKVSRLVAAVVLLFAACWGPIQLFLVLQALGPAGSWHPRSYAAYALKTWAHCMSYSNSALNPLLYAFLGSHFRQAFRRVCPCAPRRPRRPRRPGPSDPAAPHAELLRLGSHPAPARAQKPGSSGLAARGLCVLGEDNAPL

O=C1Nc2ccc([N+](=O)[O-])cc2C1=O
not listed: [17] | [18] | [19] | [20]
inactive: all other assays above

CC(=O)O[Si](C)(OC(C)=O)OC(C)=O
not listed: [18] | [19] | [20]
inactive: all other assays above

C=CC(=O)N1CCOCC1
not listed: [2] | [4] | [5] | [9] | [17] | [20]
inactive: all other assays above

CCOC(=O)CC(=O)C(=O)OCC
not listed: [18] | [19]
inactive: all other assays above

CC(C)CCCCCCN
not listed: [18] | [19]
inactive: all other assays above

COC(C)CCO (stereo not given)
not listed: [17] | [18] | [19]
inactive: all other assays above
